Here are results for 30 molecules from PubChem BioAssay AID1347076 (National Center for Advancing Translational Sciences (NCATS), 2019).

Out of some 400,000 compounds screened, about 13,000 (3.2%) were called active. A call without a number means that no potency is given here. About 18% were inconclusive and are not listed. Calls follow the shape of the dose curve; as a rule, active = well fitted cell-killing curve with a large enough effect; inconclusive = small, poorly fitted or top-dose-only effect, or effect the other way; inactive = flat fitted curve, though single readings scatter. For the sample, actives were picked, then their nearest neighbours and some compounds at random.
Potency is read from the fitted curve at half-maximal effect.

A short description of this test: qHTS assay for MDR1-selective chemotherapeutics: Primary screen using the drug-selected MDR subline cells KB-V1. Also: nearly all actives have a fitted effect of over 60% in size. The settings on record: KB-V1 MDR cells viability, CellTiter-Glo, 72 h; series mostly up to 46.1 µM. Put shortly: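 KB-V1 cells (P-gp-expressing MDR subline of KB-3-1) in phenol-red-free DMEM with 10% FBS were exposed to library compounds over a concentration series for 72 h at 37 degrees C. Viability read by CellTiter-Glo luminescence; concentration-effect curves fitted after normalization.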
For orientation: qHTS replaces the single test concentration by a dilution series.
Take `CC[C@]1(O)CC2CN(CCc3c([nH]c4ccccc34)[C@@](C(=O)OC)(c3cc4c(cc3OC)N(C=O)[C@H]3[C@@](O)(C(=O)OC)[C@H](OC(C)=O)[C@]5(CC)C=CCN6CC[C@]43[C@@H]65)C2)C1` (stereo not given in full): the Potency was 20.6 µM (active).

With `Cc1cc(C(=O)OCC(=O)N2C(C)CCCC2C)c2ccccc2n1` (stereo not given), the Potency entry is “inactive”.

On to `Cc1nc(C(F)(F)F)ccc1C(=O)N1CCC1(C)C(=O)NS(=O)(=O)c1ccccc1` (stereo not given), for which the Potency result is “inactive”.

As for `Cc1cccc(NC(=O)CSc2nc3c(oc4ccccc43)c(=O)n2-c2ccc(F)cc2)c1`, the Potency entry was “inactive”.

For the molecule `Cc1cc(C)cc(NS(=O)(=O)c2ccc(F)cc2)c1`, the Potency result was “inactive”.

As for `CCCNC(=O)C1(C)CCN(C(=O)c2ccc(F)cc2Cl)C1` (stereo not given), the Potency entry is “inactive”.

Take `COc1ccc(CCC(=O)Nc2ccc(Cl)c(S(=O)(=O)N3CCOCC3)c2)cc1OC`: the Potency was 16.4 µM (active).

Take `CCCCC(O)C1=C[N+](=O)CC=C1` (stereo not given): the Potency entry is “inactive”.

Take `O=C(NCCc1csc(-c2ccccc2)n1)c1ccccc1F`: the Potency is 20.6 µM (active).

For `CC(C)CC(=O)Nc1cc(C(F)(F)F)ccc1N1CCOCC1`, the Potency result was “inactive”.

Consider `O=S(=O)(c1cccs1)N1CCc2ccccc2C1`, for which the Potency result was “inactive”.

Consider `COc1cccc(CNC(=O)CSc2c3c(nc4cc(Cl)ccc24)CCCC3)c1`, for which the Potency entry is “inactive”.

`CCCn1c(N)c(C(=O)CSc2nnc(Cc3cccs3)n2C2CC2)c(=O)[nH]c1=O`: the Potency entry is “inactive”.

Turning to `COc1ccc(-n2nnc(-c3nsc(NC(=O)c4ccc(C)c(C)c4)n3)c2C)cc1Cl`, the Potency result is “inactive”.

Regarding `CN(c1ccccc1)S(=O)(=O)c1ccc(C(=O)NCc2cccnc2)cc1`, the Potency result was “inactive”.

Regarding `Cc1csc(SCC(=O)Nc2ccc(C)c(S(=O)(=O)N(C)C)c2)n1`, the Potency result was “inactive”.

For `COc1cc(C(C)=O)ccc1OC(C)C(=O)Nc1ccc(S(=O)(=O)N2CCCC2)cc1` (stereo not given), the Potency result is “inactive”.

As for `Nc1cccc(CCc2nc3ccccc3[nH]2)c1`, the Potency result was “inactive”.

In the case of `Cn1c(=O)c2c(nc(SCC(=O)Nc3ccc(F)cc3)n2Cc2ccccc2)n(C)c1=O`, the Potency result was “inactive”.

With `Cc1ccccc1-c1nc(CS(=O)(=O)CC(=O)Nc2cc(Cl)cc(Cl)c2)c(C)o1`, the Potency result was “inactive”.

With `CCOC(=O)c1c(NC(=O)CSc2nnc(CN3CCOCC3)n2C)sc2c1CCCC2`, the Potency is 5.8 µM (active).

Consider `COc1ccc(NC(=O)C[C@H]2C(=O)N(CCc3ccccc3)C[C@@H]2C)cc1`, for which the Potency result is “inactive”.

For `CCOc1ccc(CNCc2c(C(=O)O)c(C)n(Cc3cccc(OC)c3)c2C)cc1OC`, the Potency result was “inactive”.

With `C[C@H]1COc2cc(N3CCSCC3)ccc2S(=O)(=O)N1`, the Potency entry was “inactive”.

Take `CO[C@@H]1CN(C)C(=O)c2cc(NC(=O)C3CC3)ccc2OC[C@H](C)N(C(=O)CN2CCOCC2)C[C@@H]1C`: the Potency result was “inactive”.

Consider `CCn1c(/C=C/c2ccc([N+](=O)[O-])o2)nc2ccccc2c1=O`, for which the Potency was 5.17 µM (active).

Turning to `CCc1ccc2oc(-c3ccc(C)c(NC(=O)/C=C/c4ccco4)c3)nc2c1`, the Potency result was “inactive”.

For `CCOc1ccccc1N(CC)C(=O)Nc1cn(C)c(=O)c2ccccc12`, the Potency result is “inactive”.

With `S=C(NCC1COc2ccccc2O1)Nc1ccc(Br)cc1` (stereo not given), the Potency is 23.1 µM (active).

As for `CN(C)C1CN(Cc2cn(Cc3ccccc3)nn2)S(=O)(=O)C1` (stereo not given), the Potency result was “inactive”.
